D1 agonist: agonists of human D1 dopamine receptor. P21728. HEK293 T-REx D1 cells, calcium flux, agonist mode. activation, % at 2 µM. 1% of 360,000 active. AID 504660; also: 0% is about no effect
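Tetracycline-induced HEK293 TREx D1 cells, force-coupled to calcium signalling, were dye-loaded with a no-wash calcium kit. Compound was pin-added after a 10 s baseline. Fluorescence was read kinetically at 1 cycle/s for 180 s, with calcium rises flagged as agonism.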
TRHR agonist: agonists of human TRH receptor; TRHR cells, calcium flux fluo-8, FDSS agonist mode; activation, % at 2 µM; 0.18% of 360,000 active; also: 0% is about no effect
Target sequence (P34981 whole entry, looked up): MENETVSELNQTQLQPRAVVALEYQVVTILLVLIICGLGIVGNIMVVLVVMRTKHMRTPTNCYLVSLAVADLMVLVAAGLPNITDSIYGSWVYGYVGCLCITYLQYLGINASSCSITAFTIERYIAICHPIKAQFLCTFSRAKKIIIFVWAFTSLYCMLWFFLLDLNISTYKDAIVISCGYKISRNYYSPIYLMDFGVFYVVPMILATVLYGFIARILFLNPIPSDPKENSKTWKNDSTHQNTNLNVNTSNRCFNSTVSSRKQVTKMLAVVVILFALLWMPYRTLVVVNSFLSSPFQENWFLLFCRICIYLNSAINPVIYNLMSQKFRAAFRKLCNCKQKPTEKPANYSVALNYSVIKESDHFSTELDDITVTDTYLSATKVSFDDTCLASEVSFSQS
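Read-out: compound-evoked intracellular calcium rise in TRHR cells, fluo-8 dye, kinetic FDSS fluorescence at 1 s/cycle following a 10-cycle baseline. Cells cultured overnight before dye loading (30 min–1.5 h, RT).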
D1 antag: human D1 dopamine receptor antagonism; P21728; HEK293 TREx D1 cells, calcium flux, dopamine EC80; active compounds read low; activity change, negative = inhibition, % at 10 µM; 3.2% of 360,000 active; AID 504652; in the data active = activity change below about -30%; also: % is scaled to controls: 0 for no effect and ±100 for the full control effect
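Cells carrying a force-coupled, tetracycline-inducible human D1 receptor report calcium flux. Each well gets a 10 s baseline, compound with 180 s monitoring, then an EC80 dopamine stimulus with a second 180 s kinetic read.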
D1 potentiator: potentiators of human D1 dopamine receptor; potentiation, % at 10 µM; HEK293 TREx D1 cells, calcium flux, dopamine EC20 potentiation; AID 504651; 0.036% of 360,000 active; in the data active = potentiation above about 30%; also: 0% is about no effect
TRHR enhancer: allosteric enhancers of human TRH receptor | 0.66% of 360,000 active | P34981 | enhancement, % at 2 µM | AID 493056 | TRHR cells, fluo-8 calcium fluorescence, EC20 TRH enhancement; in the data active = enhancement above about 30%; also: 0% is about no effect
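Enhancer read-out: after compound pinning and an initial kinetic agonist-mode read, an EC20 of TRH (10 nM final) was injected and fluo-8 calcium signal (Ex 480/Em 530) followed at 1 s/cycle for 100 cycles in TRHR-expressing cells.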
An asterisk follows results filed as active; nt = not tested or not shown; ! = repeats disagree. Rows were chosen to be rich in hits. Some 4.6% of all compounds tested hit in one or more screens of this group. Rule as the data show it, unless noted: active = activation above about 30%; inactive = the rest.

SMILES | D1 agonist | TRHR agonist | D1 antag | D1 potentiator | TRHR enhancer
Cc1cccc(N(C2C=CS(=O)(=O)C2)S(=O)(=O)c2ccccc2)c1 (stereo unspecified) | 0 | 0 | -60* | -5 | -4
COc1ccc2nc(-c3ccccc3)cc(C(=O)OCC(=O)N3CCCCC3)c2c1 | 4 | 0 | 14 | 3 | -2
Cc1cc(C)c(S(=O)(=O)NCc2csc(-c3ccccc3)n2)c(C)c1 | 10 | -1 | -25 | 6 | 7
O=C(Nc1ccc(F)c(Cl)c1)c1cccnc1 | 3 | 0 | -9 | -2 | -6
N/C(=N\OC(=O)c1cccnc1)c1ccc(Cl)cc1Cl | 2 | 1 | -33* | 1 | -2
CCNC(=S)N(Cc1ccc2c(c1)OCO2)C1CC(=O)N(c2ccc(F)cc2)C1=O (stereo unspecified) | 5 | 1 | -60* | -5 | 2
COc1cc(-c2cc(OC)c3c(C)oc(C)c3c(=O)c2)ccc1OC(=O)c1cccc(Cl)c1 | 13 | -1 | -25 | -2 | 6
O=C1CC(c2ccc(Cl)cc2)c2cc3c(cc2N1)OCCO3 (stereo unspecified) | 17 | 1 | 8 | -1 | 7
Cc1ccccc1NC(=O)N1CCC(C(=O)c2ccc(F)cc2)CC1 | 3 | 0 | 18 | -3 | 1
COc1ccc(CNCCSc2nnnn2-c2ccccc2)cc1 | 14 | 0 | -1 | 3 | 5
CCCN(C(=O)c1cc2c(=O)n(CC)c3ccccc3c2s1)c1ccccc1F | 1 | 0 | -3 | 1 | -1
CCOC(=O)c1scc(-c2ccccc2)c1S(=O)(=O)Nc1ccc(N(C)C)cc1 | 2 | -1 | -9 | -5 | 53*
CCOC(=O)c1ccc(NC(=S)N2CCCC(C)C2)cc1 (stereo unspecified) | 0 | 0 | nt | -4 | 5
COc1ccccc1N1CCN(C(=O)C(=O)c2c[nH]c3ccccc23)CC1 | 7 | 1 | -30* | 3 | -6
COc1ccc(/C=C2\N=C3CCCCCN3C2=O)cc1OC | 1 | -1 | 8 | -2 | -3
COc1ccc(C)cc1Nc1n[n+](-c2ccccc2)c(-c2c(Cl)cccc2Cl)s1 | 32* | 0 | -25 | -11 | -6
Cc1c(CCO)c(=O)[nH]n1C(=O)c1ccc(F)cc1 | 1 | 0 | -31* | -9 | 2
COc1ccc(OCc2ccc(-c3nc(C#N)c(NC(C)c4ccccc4)o3)o2)cc1 (stereo unspecified) | 1 | 0 | -13 | 1 | 1
O=C(Nc1ccc(N2CCOCC2)c(Cl)c1)c1cccnc1 | 1 | 1 | 2 | -5 | -3
O=C(Nc1ccc(OC(F)F)cc1)Nc1cccc(C(F)(F)F)c1 | 19 | 4 | -38* | -5 | -11
COc1ccc(NC(=O)C2CCCN2S(=O)(=O)c2ccc3c(c2)CCCC(=O)N3)cc1Cl (stereo unspecified) | 1 | 0 | -7 | 3 | 11
Cc1ccc(Nc2ccc(C(N)=O)cc2[N+](=O)[O-])cc1C | 1 | -2 | -53* | -12 | 3
Cc1cc(C)c2[nH]c(=O)c(CN(Cc3cccs3)C(=S)NCC3CCCO3)cc2c1 (stereo unspecified) | -1 | -1 | -31* | -6 | -3
CCOC(=O)c1sc2nc(C)nc(Nc3ccc(OC)cc3)c2c1C | 2 | -1 | -30* | -1 | -1
CCc1ccc(S(=O)(=O)c2cnc3ccc(OC)cc3c2N2CCCC(C)C2)cc1 (stereo unspecified) | 7 | 0 | -56* | -9 | 2
SMILES | D1 agonist | TRHR agonist | D1 antag | D1 potentiator | TRHR enhancer
COc1ccc(CCN(C)CC(O)COc2c(C)ccc(C)c2C)cc1OC (stereo unspecified) | 34* | -3 | -16 | -7 | -17
COc1ccccc1NC(=O)c1ccc(NC(=O)COC(=O)C2CC2C)cc1 (stereo unspecified) | 0 | 0 | -43* | -7 | 8
COc1cc(CNc2ccc(O)cc2)cc(Br)c1OCc1ccccc1F | 0 | -2 | -16 | -4 | 1
OCCOCCOc1ccccc1OCCOCCO | 2 | -1 | -86* | -19 | 13
NC(=O)c1nsc(C(=O)N(c2ccc3c(c2)OCO3)C(C(=O)NCC2CCCO2)c2ccc(F)cc2)c1N (stereo unspecified) | -1 | 0 | -77* | -9 | 8
C=CCn1cc(/C=C/c2cc[n+](C)cc2)c2ccccc21 | 38* | 6 | 1 | -5 | 0
O=C(Nc1ccc2ccccc2n1)c1ccc(Cl)cc1 | 10 | -2 | -22 | 1 | 4
CCC(=O)N(CCC(c1ccccc1)c1ccc2c(c1)OCO2)Cc1ccc(OC(C)C)cc1 (stereo unspecified) | 27 | 2 | -53* | -3 | -7
COc1ccc(CNC(=O)c2sc3nc4n(c(=O)c3c2C)CCCC4)cc1 | 71* | 23 | -3 | -3 | -2
O=C1C(Cl)=C(NCCN2CCCCC2)C(=O)c2ccccc21 | 1 | 0 | -6 | -6 | 0
Cc1ccc(C(=O)Nc2nnc(S(=O)(=O)N3CCCCCC3)s2)cc1 | 1 | 0 | -2 | -3 | 5
CN1CCCC1CCNS(=O)(=O)c1ccc(Br)cc1 (stereo unspecified) | 6 | -1 | -33* | -13 | -2
Nc1ccc2cn[nH]c2c1 | 0 | -1 | 7 | 6 | -5
O=C(Cn1c(=O)n(Cc2ccc(Cl)cc2)c(=O)c2cccnc21)Nc1ccccc1C(F)(F)F | 0 | 0 | -9 | -2 | 6
COC(=O)CSc1nc2ccc(C)cc2[nH]1 | 3 | -1 | -36* | -10 | -4
CC(C)C(=O)Nc1ccc(NC(=O)c2ccc([N+](=O)[O-])cc2Cl)cc1 | 3 | 1 | -59* | -4 | 5
CN(C)CCNC(=O)C1CCN(Cc2cc3ccccc3n2Cc2ccccc2)CC1 | 39* | 2 | -19 | -4 | -5
COC(=O)c1sccc1S(=O)(=O)NC(C)c1cnn(-c2ccc(OC)cc2)c1C (stereo unspecified) | 3 | 0 | -50* | 1 | -1
COc1ccc(NC(=O)c2ccco2)cc1NC(=O)C(C)(C)Oc1ccc(Cl)cc1 | 9 | -2 | -11 | -4 | 6
COc1cccc(-c2nc3c(C#N)c[nH]n3c2NC2CCCCC2)c1OC | 1 | 0 | 0 | 1 | 14
Cc1ccccc1OCC(=O)Nc1ccccc1C(=O)OCc1cc(=O)n2c(C)csc2n1 | 0 | 0 | -40* | 0 | 2
Cc1ccccc1C(=O)N1CCN(c2ccc(NC(=O)c3cccnc3)cc2)CC1 | 1 | 0 | -19 | -11 | 2

Assay outcomes deposited in PubChem BioAssay by National Center for Advancing Translational Sciences (NCATS).
